From PubChem BioAssay (EPA / NIEHS)
Inconclusive results are not listed. Activity calls are given as the source filed them. Rule for the calls, unless noted: active = hit-call score of the fitted dose curve at least 0.9, where 1 is the maximum; inconclusive = response in the unintended direction; inactive = score below 0.9.

Key:
[1] = BSK_3C_VCAM1: BioMAP Diversity Plus: 3C Assay for Vascular cell adhesion molecule 1 (VCAM1) Biomarker Activity (AID 2282999; active = hit-call score of the fitted dose curve at least 0.9, where 1 is the maximum; inactive = score below 0.9); conditions: BioMAP 3C HUVEC, VCAM1 ELISA, cytokine-stimulated; actives raise or lower the signal
Method in brief: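 Human umbilical vein endothelial cells (3C system), biomarker read by ELISA 24 h after dosing; bidirectional fit against DMSO baseline. Cytotoxicity tracked by SRB total-protein staining in parallel cultures at biomarker time.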

[2] = BSK_4H_Eotaxin3: BioMAP Diversity Plus: 4H Assay for Eotaxin 3 Biomarker Activity (AID 2283000; active = hit-call score of the fitted dose curve at least 0.9, where 1 is the maximum; inactive = score below 0.9); conditions: primary human endothelial cells (HUVEC); actives raise or lower the signal
Method in brief: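 HUVEC, 24 h post-dose, ELISA for Eotaxin-3/CCL26. Gain or loss of signal fitted bidirectionally vs DMSO baseline.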

[3] = biological target: human Peroxisome Proliferator-activated Receptor alpha (PPARa), PPARA (gene 5465) (UniProt Q07869); experiment: ATG_PPARa_TRANS: Attagene TRANS-FACTORIAL HepG2 Assay for human Peroxisome Proliferator-activated Receptor alpha (PPARa) (AID 2283001)
Method in brief: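 HepG2 cells transiently transfected with multiplexed GAL4-UAS reporters driven by exogenous chimeric NR-Gal4 proteins; reporter mRNA measured after 24 h dosing. Read-out by RT-PCR, 6-FAM labelling, HpaI digestion and capillary electrophoresis; gain of signal versus DMSO.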

[4] = biological target: human Peroxisome Proliferator-activated Receptor delta (PPARd), PPARD (gene 5467) (UniProt Q03181); experiment: ATG_PPARd_TRANS: Attagene TRANS-FACTORIAL HepG2 Assay for human Peroxisome Proliferator-activated Receptor delta (PPARd) (AID 2283002)
Method in brief: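 HepG2 cells transiently transfected with GAL4-UAS multiplexed reporter units driven by exogenous chimeric NR-GAL4 proteins; 24 h compound exposure. Reporter mRNA measured by RT-PCR, 6-FAM primer extension, HpaI digestion and capillary electrophoresis; gain of signal fitted relative to DMSO.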

[5] = read-out: Intercellular Adhesion Molecule 1 (ICAM1), ICAM1 (gene 3383); experiment: BSK_3C_ICAM1: BioMAP Diversity Plus: 3C Assay for Intercellular Adhesion Molecule 1 (ICAM1) Biomarker Activity (AID 2283003; active = hit-call score of the fitted dose curve at least 0.9, where 1 is the maximum; inactive = score below 0.9); conditions: primary human endothelial cells (HUVEC); actives raise or lower the signal
Method in brief: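 HUVEC primary cells stimulated under 3C conditions; ICAM1 measured by ELISA 24 h after compound dosing. Curves fitted bidirectionally against the DMSO baseline. Overt cytotoxicity checked by SRB staining of parallel cultures.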

[6] = BSK_3C_Proliferation: Cell Proliferation Assessment in the BioMAP Diversity Plus: 3C Assay (AID 2283006; active = hit-call score of the fitted dose curve at least 0.9, where 1 is the maximum; inactive = score below 0.9;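 for AC50: potency may reflect either rise or fall in cell number versus DMSO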); conditions: primary human endothelial cells (HUVEC)
Method in brief: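 Subconfluent HUVEC (3C system) cultured with chemical; relative cell number read at 48 h by sulforhodamine B total-protein staining (0.1% SRB after 10% TCA fixation, 560 nm). Bidirectional fit relative to DMSO.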

[7] = biological target: Peroxisome proliferator-activated receptor gamma (Homo sapiens) (UniProt P37231); experiment: ATG_PPARg_TRANS: Attagene TRANS-FACTORIAL HepG2 Assay for human Peroxisome Proliferator-activated Receptor-gamma (PPARg) (AID 2283007)
Method in brief: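 After 24 h of chemical exposure, transfected HepG2 cells carrying PPARγ-Gal4 chimera reporter constructs are lysed for RNA. Reporter transcripts are measured by RT-PCR and capillary electrophoresis with fluorescent labelling, and gain of signal is fitted versus DMSO.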

[8] = biological target: Nuclear receptor subfamily 1 group I member 2 (Homo sapiens) (UniProt O75469); experiment: ATG_PXR_TRANS: Attagene TRANS-FACTORIAL HepG2 Assay for human Pregnane X Receptor (PXR) (AID 2283008)
Method in brief: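 Measures mRNA induction of a GAL4-UAS-driven reporter in human HepG2 cells transiently expressing PXR fused to Gal4, following 24 h treatment. DMSO served as negative control and baseline.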

[9] = biological target: human RAR-related Orphan Receptor beta (RORb), RORB (gene 6096) (UniProt Q92753); experiment: ATG_RORb_TRANS: Attagene TRANS-FACTORIAL HepG2 Assay for human RAR-related Orphan Receptor beta (RORb) (AID 2283010)
Method in brief: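 HepG2 cells transiently transfected with GAL4-UAS reporter units expressing chimeric NR-Gal4 protein; reporter mRNA measured 24 h after dosing by RT-PCR, 6-FAM labelling and capillary electrophoresis. Gain-of-signal fitted relative to DMSO baseline.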

[10] = biological target: human Retinoid X Receptor beta (RXRb), RXRB (gene 6257) (UniProt P28702); experiment: ATG_RXRb_TRANS: Attagene TRANS-FACTORIAL HepG2 Assay for human Retinoid X Receptor beta (RXRb) (AID 2283013)
Method in brief: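 HepG2 cells were transiently transfected with multiplexed GAL4-UAS reporters and a chimeric RXRb-Gal4 construct, then exposed for 24 h. Reporter mRNA was quantified by RT-PCR, FAM labeling, HpaI digestion and capillary electrophoresis; gain of signal was scored against DMSO.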

[11] = read-out: E-selectin (Homo sapiens) (UniProt P16581); experiment: BSK_3C_Eselectin: BioMAP Diversity Plus: 3C Assay for Eselectin Biomarker Activity (AID 2283015; active = hit-call score of the fitted dose curve at least 0.9, where 1 is the maximum; inactive = score below 0.9); conditions: primary human endothelial cells (HUVEC); actives raise or lower the signal
Method in brief: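 Primary human umbilical vein endothelial cells (3C system) were dosed with chemical and cell-surface E-selectin measured by ELISA 24 h later. Bidirectional curve fitting used DMSO as negative control and baseline.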

[12] = read-out: Interleukin-1 alpha (IL1a), IL1A (gene 3552); experiment: BSK_BE3C_IL1a: BioMAP Diversity Plus: BE3C Assay for Interleukin-1 alpha (IL1a) Biomarker Activity (AID 2283016; active = hit-call score of the fitted dose curve at least 0.9, where 1 is the maximum; inactive = score below 0.9); conditions: primary human bronchial epithelial cells; actives raise or lower the signal
Method in brief: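 Human primary bronchial epithelial cells, 24 h chemical exposure; IL-1a quantified by ELISA, fitted bidirectionally against DMSO. Cytotoxicity assessed in parallel by SRB total-protein staining at the time of measurement.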

[13] = read-out: Monocyte Chemoattractant Protein-1 (MCP1), CCL2 (gene 6347); experiment: BSK_3C_MCP1: BioMAP Diversity Plus: 3C Assay for Monocyte Chemoattractant Protein-1 (MCP1) Biomarker Activity (AID 2283017; active = hit-call score of the fitted dose curve at least 0.9, where 1 is the maximum; inactive = score below 0.9); conditions: primary human endothelial cells (HUVEC); actives raise or lower the signal
Method in brief: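 Primary human umbilical vein endothelial cells (3C system) were exposed to test chemical for 24 h, after which MCP-1 was quantified by ELISA. Activity was fitted bidirectionally against DMSO as negative control and baseline.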

[14] = read-out: Monocyte Chemoattractant Protein-1 (MCP1), CCL2 (gene 6347); experiment: BSK_4H_MCP1: BioMAP Diversity Plus: 4H Assay for Monocyte Chemoattractant Protein-1 (MCP1) Biomarker Activity (AID 2283018; active = hit-call score of the fitted dose curve at least 0.9, where 1 is the maximum; inactive = score below 0.9); conditions: primary human endothelial cells (HUVEC); actives raise or lower the signal
Method in brief: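 Human umbilical vein endothelial cells (4H system) exposed to chemicals for 24 h in 96-well format. MCP-1 measured by ELISA; bidirectional fitting against DMSO, with SRB total-protein staining in parallel cultures for cytotoxicity.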

[15] = biological target: Retinoic acid receptor RXR-alpha (Homo sapiens) (UniProt P19793); experiment: ATG_RXRa_TRANS: Attagene TRANS-FACTORIAL HepG2 Assay for human Retinoid X Receptor alpha (RXRa) (AID 2283012)
Method in brief: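 HepG2 cells transiently transfected with GAL4-UAS reporter units and chimeric RXRa-Gal4 protein, treated 24 h. Reporter mRNA measured by RT-PCR, fluorescent labelling, HpaI digestion and capillary electrophoresis. Induction fitted against DMSO.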

[16] = biological target: human Thyroid Receptor alpha (THRa1), THRA (gene 7067) (UniProt P10827); experiment: ATG_THRa1_TRANS: Attagene TRANS-FACTORIAL HepG2 Assay for human Thyroid Receptor alpha (THRa1) (AID 2283014)
Method in brief: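 HepG2 cells transiently transfected with multiplexed GAL4-UAS reporter units for exogenous chimeric THRa1-Gal4; reporter mRNA measured 24 h after dosing by RT-PCR, 6-FAM labelling, HpaI digestion and capillary electrophoresis. Gain-of-signal fitted versus DMSO baseline.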

[17] = biological target: human Retinoic Acid Receptor beta (RARb), RARB (gene 5915) (UniProt P10826); experiment: ATG_RARb_TRANS: Attagene TRANS-FACTORIAL HepG2 Assay for human Retinoic Acid Receptor beta (AID 2283004)
Method in brief: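 HepG2 cells transiently transfected with multiplexed GAL4-UAS reporter units expressing chimeric NR–Gal4 fusions; 24 h compound exposure. Reporter mRNA quantified by RT-PCR, 6-FAM labelling, HpaI digestion and capillary electrophoresis; gain-of-signal fitted against DMSO baseline.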

[18] = biological target: Retinoic acid receptor alpha (Homo sapiens) (UniProt P10276); experiment: ATG_RARa_TRANS: Attagene TRANS-FACTORIAL HepG2 Assay for human Retinoic Acid Receptor alpha (RARa) (AID 2283005)
Method in brief: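 HepG2 transiently transfected with multiplex GAL4-UAS reporter units including a human RARa–GAL4 chimera; 24 h compound exposure. Reporter mRNA quantified by RT-PCR, 6-FAM labeling and capillary electrophoresis; gain of signal versus DMSO.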

[19] = biological target: human Retinoic Acid Receptor gamma (RARg), RARG (gene 5916) (UniProt P13631); experiment: ATG_RARg_TRANS: Attagene TRANS-FACTORIAL HepG2 Assay for human Retinoic Acid Receptor gamma (RARg) (AID 2283009)
Method in brief: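 HepG2 transiently transfected with GAL4-UAS reporter units and chimeric NR-Gal4 constructs; 24 h compound exposure. Reporter mRNA quantified by RT-PCR, FAM labeling, HpaI digestion and capillary electrophoresis; gain-of-signal versus DMSO.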

[20] = biological target: human RAR-related Orphan Receptor gamma (RORg), RORC (gene 6097) (UniProt P51449); experiment: ATG_RORg_TRANS: Attagene TRANS-FACTORIAL HepG2 Assay for human RAR-related Orphan Receptor gamma (RORg) (AID 2283011)
Method in brief: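 Readout: reporter transcript induction (RT-PCR, fluorescent primer extension, capillary electrophoresis) after 24 h compound exposure of transiently transfected HepG2 cells carrying a RORg-Gal4 chimera and GAL4-UAS reporters; DMSO served as baseline, with increasing signal fitted.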

Measured: AC50

human Retinoid X Receptor beta (RXRb), RXRB (gene 6257), sequence (P28702 whole entry, looked up, the tested form may be a part): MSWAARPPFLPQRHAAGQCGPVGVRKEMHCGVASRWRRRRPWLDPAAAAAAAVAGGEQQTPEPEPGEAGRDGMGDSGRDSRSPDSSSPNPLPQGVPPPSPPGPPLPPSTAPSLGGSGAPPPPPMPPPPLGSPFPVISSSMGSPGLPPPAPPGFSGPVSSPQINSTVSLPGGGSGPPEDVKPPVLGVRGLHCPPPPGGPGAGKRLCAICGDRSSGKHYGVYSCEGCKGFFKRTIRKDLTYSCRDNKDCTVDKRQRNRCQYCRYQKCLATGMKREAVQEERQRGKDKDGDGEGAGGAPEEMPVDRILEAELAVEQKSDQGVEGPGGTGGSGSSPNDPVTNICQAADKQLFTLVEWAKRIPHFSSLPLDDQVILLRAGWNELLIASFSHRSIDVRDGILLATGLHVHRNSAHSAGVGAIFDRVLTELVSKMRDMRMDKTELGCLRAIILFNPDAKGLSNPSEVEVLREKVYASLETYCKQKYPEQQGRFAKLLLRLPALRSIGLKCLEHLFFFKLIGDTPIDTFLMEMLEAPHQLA
Retinoic acid receptor RXR-alpha (Homo sapiens), sequence (P19793 whole entry, looked up, the tested form may be a part): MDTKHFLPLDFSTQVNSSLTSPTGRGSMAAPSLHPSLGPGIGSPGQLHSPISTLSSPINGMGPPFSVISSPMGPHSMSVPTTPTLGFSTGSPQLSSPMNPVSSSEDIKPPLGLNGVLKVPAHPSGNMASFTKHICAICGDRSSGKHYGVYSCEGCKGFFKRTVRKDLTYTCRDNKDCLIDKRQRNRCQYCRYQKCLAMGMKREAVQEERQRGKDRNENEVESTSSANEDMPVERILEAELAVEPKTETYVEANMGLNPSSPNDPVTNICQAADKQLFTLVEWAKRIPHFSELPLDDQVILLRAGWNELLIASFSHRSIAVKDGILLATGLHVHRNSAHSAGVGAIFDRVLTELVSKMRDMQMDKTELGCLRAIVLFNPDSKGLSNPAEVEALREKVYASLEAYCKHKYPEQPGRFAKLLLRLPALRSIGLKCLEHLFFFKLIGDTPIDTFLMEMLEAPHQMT
human Peroxisome Proliferator-activated Receptor alpha (PPARa), PPARA (gene 5465), sequence (Q07869 whole entry, looked up, the tested form may be a part): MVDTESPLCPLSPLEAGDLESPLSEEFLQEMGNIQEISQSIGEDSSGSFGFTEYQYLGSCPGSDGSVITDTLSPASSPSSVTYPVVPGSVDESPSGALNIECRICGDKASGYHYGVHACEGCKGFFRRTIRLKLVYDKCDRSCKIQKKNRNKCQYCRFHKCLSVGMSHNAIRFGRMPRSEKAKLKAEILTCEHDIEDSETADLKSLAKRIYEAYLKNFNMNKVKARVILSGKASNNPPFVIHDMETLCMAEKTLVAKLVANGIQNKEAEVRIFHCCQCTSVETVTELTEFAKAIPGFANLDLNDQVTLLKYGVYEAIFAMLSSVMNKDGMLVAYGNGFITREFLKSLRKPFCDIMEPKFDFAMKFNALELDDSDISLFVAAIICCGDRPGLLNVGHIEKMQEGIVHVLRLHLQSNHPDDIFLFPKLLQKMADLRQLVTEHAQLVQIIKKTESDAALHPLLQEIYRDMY
human RAR-related Orphan Receptor gamma (RORg), RORC (gene 6097), sequence (P51449 whole entry, looked up, the tested form may be a part): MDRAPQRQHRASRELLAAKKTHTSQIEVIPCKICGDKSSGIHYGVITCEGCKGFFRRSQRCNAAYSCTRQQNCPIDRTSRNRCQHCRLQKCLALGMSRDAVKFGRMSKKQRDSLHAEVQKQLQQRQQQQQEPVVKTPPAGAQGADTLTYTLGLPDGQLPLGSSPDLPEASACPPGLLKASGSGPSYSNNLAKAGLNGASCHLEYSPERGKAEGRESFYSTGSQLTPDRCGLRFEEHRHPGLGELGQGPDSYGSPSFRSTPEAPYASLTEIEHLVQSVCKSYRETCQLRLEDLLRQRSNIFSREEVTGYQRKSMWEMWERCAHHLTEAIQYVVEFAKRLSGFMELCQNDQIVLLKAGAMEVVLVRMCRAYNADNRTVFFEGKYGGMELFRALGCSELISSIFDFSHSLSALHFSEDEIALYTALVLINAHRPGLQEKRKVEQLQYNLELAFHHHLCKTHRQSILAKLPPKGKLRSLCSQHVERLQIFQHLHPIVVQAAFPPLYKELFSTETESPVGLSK
Peroxisome proliferator-activated receptor gamma (Homo sapiens), sequence (P37231 whole entry, looked up, the tested form may be a part): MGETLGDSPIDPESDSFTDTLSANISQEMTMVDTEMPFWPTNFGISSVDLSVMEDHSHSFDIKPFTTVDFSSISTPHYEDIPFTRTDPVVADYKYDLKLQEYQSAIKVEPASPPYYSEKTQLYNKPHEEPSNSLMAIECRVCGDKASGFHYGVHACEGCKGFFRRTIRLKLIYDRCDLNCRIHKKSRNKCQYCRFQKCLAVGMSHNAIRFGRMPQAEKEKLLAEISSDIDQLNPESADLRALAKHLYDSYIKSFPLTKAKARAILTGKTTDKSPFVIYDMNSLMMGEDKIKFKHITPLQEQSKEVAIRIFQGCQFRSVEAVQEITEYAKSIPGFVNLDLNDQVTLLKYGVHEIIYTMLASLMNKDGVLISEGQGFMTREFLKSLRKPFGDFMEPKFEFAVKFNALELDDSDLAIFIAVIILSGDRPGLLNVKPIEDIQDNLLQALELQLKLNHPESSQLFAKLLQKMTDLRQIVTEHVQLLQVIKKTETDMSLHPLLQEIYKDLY
human RAR-related Orphan Receptor beta (RORb), RORB (gene 6096), sequence (Q92753 whole entry, looked up, the tested form may be a part): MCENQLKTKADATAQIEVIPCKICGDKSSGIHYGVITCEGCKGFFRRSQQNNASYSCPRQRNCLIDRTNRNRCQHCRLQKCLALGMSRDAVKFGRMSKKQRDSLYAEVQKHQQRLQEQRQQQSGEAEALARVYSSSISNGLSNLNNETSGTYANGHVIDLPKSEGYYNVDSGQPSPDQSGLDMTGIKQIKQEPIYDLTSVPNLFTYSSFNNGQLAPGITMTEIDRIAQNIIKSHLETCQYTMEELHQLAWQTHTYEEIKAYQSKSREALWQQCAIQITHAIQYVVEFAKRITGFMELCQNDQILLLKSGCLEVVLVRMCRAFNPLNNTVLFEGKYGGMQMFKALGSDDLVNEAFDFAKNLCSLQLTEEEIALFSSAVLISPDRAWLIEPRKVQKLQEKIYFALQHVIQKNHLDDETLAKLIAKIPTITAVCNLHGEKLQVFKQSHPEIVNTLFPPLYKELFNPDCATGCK
Retinoic acid receptor alpha (Homo sapiens), sequence (P10276 whole entry, looked up, the tested form may be a part): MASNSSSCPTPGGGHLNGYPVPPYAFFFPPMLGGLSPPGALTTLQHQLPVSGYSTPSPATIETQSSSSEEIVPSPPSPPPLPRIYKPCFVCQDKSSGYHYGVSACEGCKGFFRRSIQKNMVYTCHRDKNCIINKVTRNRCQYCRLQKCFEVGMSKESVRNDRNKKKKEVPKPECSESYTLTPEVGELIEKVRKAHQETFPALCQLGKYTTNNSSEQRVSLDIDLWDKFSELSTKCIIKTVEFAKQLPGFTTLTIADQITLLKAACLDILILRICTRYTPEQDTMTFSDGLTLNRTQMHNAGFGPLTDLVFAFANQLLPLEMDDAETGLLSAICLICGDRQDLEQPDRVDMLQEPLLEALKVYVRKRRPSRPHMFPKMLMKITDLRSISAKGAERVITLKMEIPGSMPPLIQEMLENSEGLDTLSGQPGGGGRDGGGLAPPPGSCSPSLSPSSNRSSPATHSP
human Peroxisome Proliferator-activated Receptor delta (PPARd), PPARD (gene 5467), sequence (Q03181 whole entry, looked up, the tested form may be a part): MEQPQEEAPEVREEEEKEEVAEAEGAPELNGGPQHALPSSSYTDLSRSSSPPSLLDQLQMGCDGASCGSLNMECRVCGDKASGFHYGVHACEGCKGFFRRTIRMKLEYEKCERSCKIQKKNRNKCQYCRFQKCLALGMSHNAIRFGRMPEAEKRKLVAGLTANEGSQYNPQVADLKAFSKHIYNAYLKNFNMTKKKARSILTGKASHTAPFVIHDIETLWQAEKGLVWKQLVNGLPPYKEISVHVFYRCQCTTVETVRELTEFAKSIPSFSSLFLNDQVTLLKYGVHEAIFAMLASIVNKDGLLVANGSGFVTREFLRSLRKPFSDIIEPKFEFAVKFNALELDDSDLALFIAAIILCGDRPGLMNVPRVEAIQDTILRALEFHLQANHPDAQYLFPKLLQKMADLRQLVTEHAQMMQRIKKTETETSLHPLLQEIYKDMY
Nuclear receptor subfamily 1 group I member 2 (Homo sapiens), sequence (O75469 whole entry, looked up, the tested form may be a part): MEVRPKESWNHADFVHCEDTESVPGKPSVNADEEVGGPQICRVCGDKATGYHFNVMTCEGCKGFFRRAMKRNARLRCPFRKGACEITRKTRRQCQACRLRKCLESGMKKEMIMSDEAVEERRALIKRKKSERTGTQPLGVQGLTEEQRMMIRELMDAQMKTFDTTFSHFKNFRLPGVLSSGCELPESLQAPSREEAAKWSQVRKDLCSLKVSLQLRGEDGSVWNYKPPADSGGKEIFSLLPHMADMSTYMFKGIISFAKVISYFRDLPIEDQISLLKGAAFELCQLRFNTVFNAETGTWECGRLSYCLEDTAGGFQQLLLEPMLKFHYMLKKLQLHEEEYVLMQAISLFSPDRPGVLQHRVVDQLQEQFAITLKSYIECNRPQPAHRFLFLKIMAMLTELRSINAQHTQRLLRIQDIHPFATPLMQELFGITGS
E-selectin (Homo sapiens), sequence (P16581 whole entry, looked up): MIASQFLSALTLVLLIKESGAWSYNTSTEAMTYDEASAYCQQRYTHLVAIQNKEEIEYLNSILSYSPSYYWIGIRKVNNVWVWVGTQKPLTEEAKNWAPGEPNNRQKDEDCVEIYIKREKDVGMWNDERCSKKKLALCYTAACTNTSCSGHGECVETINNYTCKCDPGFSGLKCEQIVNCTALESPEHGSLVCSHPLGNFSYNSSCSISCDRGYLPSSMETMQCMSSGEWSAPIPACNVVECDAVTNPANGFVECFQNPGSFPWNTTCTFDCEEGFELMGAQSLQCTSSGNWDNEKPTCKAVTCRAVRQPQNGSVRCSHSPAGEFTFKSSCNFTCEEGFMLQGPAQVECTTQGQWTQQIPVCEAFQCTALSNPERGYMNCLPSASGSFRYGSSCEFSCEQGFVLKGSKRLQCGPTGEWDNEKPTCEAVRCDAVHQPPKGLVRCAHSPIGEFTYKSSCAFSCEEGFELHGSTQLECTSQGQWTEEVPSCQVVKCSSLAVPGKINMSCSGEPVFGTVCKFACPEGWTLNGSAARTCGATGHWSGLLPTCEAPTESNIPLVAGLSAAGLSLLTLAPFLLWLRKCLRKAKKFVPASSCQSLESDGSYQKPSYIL

Nc1ncc([N+](=O)[O-])s1
not listed: [15] | [16] | [17] | [18] | [19] | [20]
inactive: all other assays above

Oc1cccc2cccnc12
active: [1] 10.4 µM | [2] 2.69 µM | [6] 4.78 µM | [11] 20 µM | [12] 5.35 µM
not listed: [7] | [10] | [17] | [18] | [19] | [20]
inactive: all other assays above

BrCCBr
active: [10] 48.2 µM
not listed: [9]
inactive: all other assays above

NC(=S)Nc1ccccc1
not listed: [7] | [8] | [9] | [10] | [16] | [19] | [20]
inactive: all other assays above

Oc1ccc(-c2ccccc2)cc1
not listed: [9] | [17] | [18] | [20]
inactive: all other assays above

C[C@@H]1C[C@@H]([C@H](O)CC2CC(=O)NC(=O)C2)C(=O)[C@@H](C)C1
active: [1] 12.4 µM | [2] 9.12 µM | [5] 12.5 µM | [6] 2.9 µM | [11] 2.4 µM | [12] 10.7 µM | [13] 8.41 µM | [14] 4.06 µM
inactive: [3] | [4] | [8] | [9] | [15] | [10] | [16]

Cc1ccccc1N
not listed: [7] | [8] | [9] | [10] | [17] | [18] | [19] | [20]
inactive: all other assays above

Nc1ccc(-c2ccc(N)c(Cl)c2)cc1Cl
active: [2] 1.93 µM | [6] 1.84 µM | [7] 11.9 µM | [8] 13.2 µM | [10] 11.2 µM
not listed: [4] | [16] | [17] | [18] | [19] | [20]
inactive: all other assays above

COP(=S)(OC)Oc1ccc(S(=O)(=O)N(C)C)cc1
not listed: [4] | [9] | [10] | [17] | [18] | [19] | [20]
inactive: all other assays above

O=c1[nH]c(=O)[nH]c(=O)[nH]1
not listed: [7] | [19]
inactive: all other assays above

COC(=O)c1sccc1S(=O)(=O)NC(=O)Nc1nc(C)nc(OC)n1
inactive: [1] | [2] | [4] | [5] | [6] | [8] | [10] | [11] | [12] | [13] | [14]

O=[N+]([O-])c1c(Cl)c(Cl)cc(Cl)c1Cl
inactive: [3] | [4] | [17] | [18] | [8] | [19] | [15] | [16]
active: [7] 0.905 µM | [10] 32.9 µM

NC(=O)O
not listed: [4] | [7] | [17] | [18] | [19]
inactive: all other assays above

O=C(OC1CCCCC1)c1ccccc1C(=O)OC1CCCCC1
active: [1] 11.7 µM | [2] 12.1 µM | [5] 14.6 µM | [6] 9.38 µM | [7] 8.15 µM | [8] 0.554 µM | [10] 7.44 µM | [11] 11.3 µM | [12] 11.6 µM | [13] 11.7 µM | [14] 8.94 µM
inactive: [16]

O=C(Cc1ccccc1)c1ccccc1
active: [8] 27.8 µM
inactive: [3] | [4] | [17] | [18] | [19] | [15] | [10]

CCOP(=S)(OCC)Oc1ccc(S(C)=O)cc1 (configuration not stated)
active: [8] 7.06 µM
not listed: [3] | [20]
inactive: all other assays above
